In PubChem BioAssay (Tox21):
Inconclusive results are not listed. Active and inactive are the calls of the source. Unless noted, calls follow the shape of the dose curve; as a rule, active = well fitted curve in the direction sought with a large enough effect in the repeat runs; inconclusive = weak or mixed curves; inactive = no such curve, though single readings can be large; an effect the other way counts as inactive or inconclusive.

Experiments:
[1] = qHTS assay to identify small molecule antagonists of the thyroid receptor (TR) signaling pathway - cell viability counter screen (AID 743064); also: nearly all actives have a fitted effect of over 50% in size
Outline: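 GH3.TRE-Luc rat pituitary cells carrying a TRE-luciferase reporter were treated with compound plus 1 nM T3 (final) for 23.5 h at 37 °C. Viability was then read in the same wells by CellTiter-Fluor fluorescence after a further 30 min.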

[2] = qHTS assay to identify small molecule antagonists of the thyroid receptor (TR) signaling pathway (AID 743065); also: series mostly up to about 70 µM; nearly all actives have a fitted effect of over 55% in size
Outline: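 Antagonism measured as loss of luciferase signal in GH3 cells stably carrying a TRE-luciferase reporter, co-treated with compound and T3 (1 nM final) for 23.5 h at 37 C. Viability was read in the same well by CellTiter-Fluor.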

[3] = system: thyroid hormone receptor (rat, GH3 cells); test: qHTS assay to identify small molecule agonists of the thyroid receptor (TR) signaling pathway (AID 743066; calls by dose curve)
[4] = molecular target: Estrogen receptor (Homo sapiens) (UniProt P03372); test: qHTS assay to identify small molecule antagonists of the estrogen receptor alpha (ER-alpha) signaling pathway (AID 743069; active = well fitted curve in the direction sought with a large enough effect in the signal ratio in the repeat runs, not every such curve was filed as active; the % refers to the signal ratio)
Outline: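 Antagonist mode: compounds in DMSO were co-added with 17beta-estradiol to ER-alpha-bla HEK293 cells (2% charcoal-stripped serum) and left 18 h at 37C. Reporter inhibition was measured as FRET fluorescence after 2 h LiveBLAzer substrate at room temperature.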

[5] = qHTS assay to identify small molecule antagonists of the estrogen receptor alpha (ER-alpha) signaling pathway - cell viability counter screen (AID 743074; calls by dose curve;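 also: HEK293 cells carrying ER-alpha-UAS-bla reporter stimulated with 17beta-estradiol; nearly all actives have a fitted effect of over 45% in size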)
[6] = molecular target: Estrogen receptor (Homo sapiens) (UniProt P03372); test: qHTS assay to identify small molecule agonists of the estrogen receptor alpha (ER-alpha) signaling pathway (AID 743075; calls by dose curve;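 also: HEK293 GripTite cells with ER-alpha and UAS-driven beta-lactamase reporter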)
[7] = molecular target: Estrogen receptor (Homo sapiens) (UniProt P03372); test: qHTS assay to identify small molecule agonists of the estrogen receptor alpha (ER-alpha) signaling pathway using the BG1 cell line (AID 743079); also: nearly all actives have a fitted effect of over 20% in size
[8] = qHTS assay to identify small molecule antagonists of the estrogen receptor alpha (ER-alpha) signaling pathway using the BG1 cell line (AID 743080; calls by dose curve;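 also: BG1 cells stimulated with 17beta-estradiol alongside compound; series mostly up to about 70 µM; nearly all actives have a fitted effect of over 25% in size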)
Outline: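 BG1Luc4E2, endogenous ER-alpha, 4xERE-luc; 5 d charcoal-stripped FBS, phenol red free; 24 h plating; cpd + 17beta-estradiol 21.5 h, 37 C/5% CO2; CellTiter-Fluor viability 30 min, then ONE-Glo luciferase 30 min RT.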

[9] = qHTS assay to identify small molecule antagonists of the estrogen receptor alpha (ER-alpha) signaling pathway using the BG1 cell line - cell viability counter screen (AID 743081);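 also: compound given together with 17beta-estradiol as the ER stimulus; series mostly up to about 70 µM; nearly all actives have a fitted effect of over 45% in size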
[10] = molecular target: Aromatase (Homo sapiens) (UniProt P11511); test: qHTS assay to identify aromatase inhibitors (AID 743083); also: series mostly up to about 70 µM; nearly all actives have a fitted effect of over 55% in size

Measured: Potency

Aromatase (Homo sapiens), sequence (P11511 whole entry, looked up): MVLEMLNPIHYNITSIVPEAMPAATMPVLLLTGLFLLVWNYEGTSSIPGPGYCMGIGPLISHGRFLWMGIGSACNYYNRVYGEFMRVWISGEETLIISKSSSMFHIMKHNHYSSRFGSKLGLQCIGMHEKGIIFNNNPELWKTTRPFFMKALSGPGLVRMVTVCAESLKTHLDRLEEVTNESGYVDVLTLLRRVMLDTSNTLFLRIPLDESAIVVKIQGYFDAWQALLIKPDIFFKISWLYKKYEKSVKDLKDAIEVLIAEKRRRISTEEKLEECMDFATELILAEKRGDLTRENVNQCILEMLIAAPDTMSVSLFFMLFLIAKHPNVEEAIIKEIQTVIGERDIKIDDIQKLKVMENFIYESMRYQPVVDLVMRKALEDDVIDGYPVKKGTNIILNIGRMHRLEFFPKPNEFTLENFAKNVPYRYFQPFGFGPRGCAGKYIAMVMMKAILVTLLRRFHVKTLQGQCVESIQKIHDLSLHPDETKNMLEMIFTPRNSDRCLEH
Estrogen receptor (Homo sapiens), sequence (P03372 whole entry, looked up): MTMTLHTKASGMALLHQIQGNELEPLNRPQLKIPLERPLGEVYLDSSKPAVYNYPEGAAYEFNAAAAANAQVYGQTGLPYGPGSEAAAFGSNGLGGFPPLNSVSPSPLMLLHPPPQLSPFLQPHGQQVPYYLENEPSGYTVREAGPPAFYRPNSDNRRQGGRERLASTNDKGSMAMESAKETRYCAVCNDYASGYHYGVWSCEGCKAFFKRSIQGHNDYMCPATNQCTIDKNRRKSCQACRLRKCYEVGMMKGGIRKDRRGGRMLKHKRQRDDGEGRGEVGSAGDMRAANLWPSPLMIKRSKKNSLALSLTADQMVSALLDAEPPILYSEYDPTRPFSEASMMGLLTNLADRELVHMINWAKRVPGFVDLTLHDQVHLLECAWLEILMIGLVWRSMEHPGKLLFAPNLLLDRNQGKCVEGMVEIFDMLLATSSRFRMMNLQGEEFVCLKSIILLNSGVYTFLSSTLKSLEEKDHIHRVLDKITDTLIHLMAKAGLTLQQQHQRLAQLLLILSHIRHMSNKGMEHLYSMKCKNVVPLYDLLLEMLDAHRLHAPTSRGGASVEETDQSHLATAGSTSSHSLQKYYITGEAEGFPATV

CCCC(=O)C(C)=O
inactive: all assays above

Cc1ccsc1/C=C/C1=NCCCN1C
inactive: all assays above

NS(=O)(=O)c1ccc(NC(=O)CCC(=O)O)cc1
inactive: all assays above

CCCCC(CC)COCCO (centres undefined)
inactive: all assays above

CC1(C)S[C@@H]2[C@H](N=CN3CCCCCC3)C(=O)N2[C@H]1C(=O)O
inactive: all assays above

O=C1c2ccccc2C(=O)N1CCl
inactive: all assays above

Oc1cn2c(n1)Nc1ccc(Cl)c(Cl)c1C2
inactive: all assays above

C=C(C)C(=O)OCc1ccccc1
inactive: all assays above

O=C(NCCc1c[nH]c2ccccc12)c1cccnc1
not listed: [10]
inactive: all other assays above

O=C(CCNNC(=O)c1ccncc1)NCc1ccccc1
inactive: all assays above

CC(=O)OC(C)OC(=O)C(C)c1ccc(-c2ccccc2)c(F)c1 (centres undefined)
inactive: all assays above

CC[C@H](C)C(=O)O[C@H]1C[C@H](O)C=C2C=C[C@H](C)[C@H](CC[C@@H](O)C[C@@H](O)CC(=O)O)[C@H]21
inactive: all assays above

CCOc1cc(NC(C)=O)ccc1C(=O)OC
not listed: [8]
inactive: all other assays above

C=C(C)C1CCC(C)(O)CC1 (centres undefined)
inactive: all assays above

CCNC(=O)C1CC(C)CCC1C(C)C (centres undefined)
not listed: [8]
inactive: all other assays above

CCCCCCCCC(=O)Cl
not listed: [8]
inactive: all other assays above

O=C(O)Cc1cn(-c2ccccc2)nc1-c1ccc(Cl)cc1
not listed: [8]
inactive: all other assays above

CCOC(=O)[C@H](CCc1ccccc1)N[C@@H](C)C(=O)N1C(=O)N(C)C[C@H]1C(=O)O
not listed: [9]
inactive: all other assays above

CCCCCCCCCC(C)=O
not listed: [8]
inactive: all other assays above

CN(C)C(=O)CNC(=O)Cc1ccccc1
not listed: [9]
inactive: all other assays above

O=C1c2ccccc2C(=O)c2cc(S(=O)(=O)O)ccc21
not listed: [8]
inactive: all other assays above

CN1C(C)(C)CCCC1(C)C
not listed: [8]
inactive: all other assays above

CCCCCCCC/C=C\CCCCCCCC(=O)OCCCC
inactive: all assays above

O=C1O[C@@H]2[C@@H](O)[C@H](O)O[C@@H]2[C@H]1O
not listed: [8]
inactive: all other assays above
